17 compounds from PMC5540273 (PLoS ONE, 2017) can be followed below.

Some test systems named below: HIPK4; HPK1; HUNK; ICK; IGF1R; INSRR; INSR.
Holding throughout (details): concentration: 1 μM, replicates: in singlicate; n = 1
In the next assay the test system is T1, IKK-alpha.
T1 construct: gene CHUK

Another assay deals with T2, IKK-beta.
T2 construct: gene IKBKB

For a further assay, the system named is T3, IKK-epsilon.
T3 construct: gene IKBKE
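Note: KINOMEscan kinase panel screen.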

For the compound `CNC(=O)c1ccc(C)c(-n2c(C)cc(OCc3ccc(F)cc3F)c(Br)c2=O)c1`, the “%Inh” value in the assay with HIPK4, in the assay with HPK1, with HUNK, with ICK, in the assay with IGF1R and with IKK-alpha was 0% in each case. Further, the “%Inh” value was determined as 0% in the assay on IKK-beta, 0% with IKK-epsilon, 6% with INSRR and 0% in the assay on INSR.
For `Cc1ccc(NC(=O)Nc2ccccc2)cc1-c1ccc(C(=O)Nc2ccncc2)cc1` [GSK1398471], the “%Inh” value is given as 10% with HIPK4; 37% in the assay on HPK1; 22% in the assay with HUNK; 2% with ICK; 11% in the assay with IGF1R; 0% in the assay with IKK-alpha. Moreover, the “%Inh” value in the assay on IKK-beta was 0%; in the assay on IKK-epsilon, 5%; in the assay with INSRR, 0%; with INSR it was 3%.
Regarding `CS(=O)(=O)Cc1ccc(Nc2nccc(-c3c(-c4cccc(NC(=O)C5CCCCC5)c4)nn4ncccc34)n2)cc1` [GSK350559], the “%Inh” value in the assay on HIPK4 is 0%; in the assay with HPK1 it was 14%; in the assay on HUNK, 7%; in the assay with ICK, 14%; in the assay with IGF1R it was 68%; with IKK-alpha it was 0%. Also, the “%Inh” value in the assay on IKK-beta worked out at 12%; with IKK-epsilon it was 32%; in the assay on INSRR, 20%; in the assay on INSR it was 42%.
On to `COc1cccc(CNC(=O)NC2CCN(c3ccnc(Nc4ccc(F)cc4)n3)C2)c1` (centres unmarked) [GSK1379723], for which the “%Inh” value with HIPK4 came to 0%; in the assay with HPK1, 40%; in the assay with HUNK, 0%; with ICK it was 21%; in the assay with IGF1R, 4%; with IKK-alpha, 44%. Further, the “%Inh” value in the assay with IKK-beta worked out at 14%; with IKK-epsilon, 0%; in the assay on INSRR it was 18%; in the assay on INSR it was 0%.
On to `COc1ccc(CSc2nnc(-c3ccc4nccn4c3)o2)cc1C(F)(F)F`, for which the “%Inh” value stood at 6% in the assay with HIPK4; 0% in the assay on HPK1; 0% in the assay on HUNK; 0% with ICK; 0% in the assay with IGF1R; 10% in the assay with IKK-alpha. Further, the “%Inh” value is listed as 7% in the assay on IKK-beta, 11% in the assay on IKK-epsilon, 8% in the assay with INSRR and 5% in the assay on INSR.
Regarding `Fc1ccc(-c2nc[nH]c2-c2ccncc2)cc1` [SB-217360], the “%Inh” value with HIPK4 was 0%; with HPK1, 0%; in the assay with HUNK, 55%; in the assay with ICK it was 0%; with IGF1R it was 3%; in the assay on IKK-alpha, 9%. In addition, the “%Inh” value in the assay with IKK-beta is 0%; in the assay on IKK-epsilon it was 0%; in the assay on INSRR it was 0%; in the assay on INSR, 24%.
As to `COc1ccc(CSc2nnc(-c3ccc4ncsc4c3)o2)cc1C(F)(F)F`, the “%Inh” value with HIPK4 was 0%; with HPK1, 0%; in the assay on HUNK it was 1%; in the assay with ICK, 0%; with IGF1R, 0%; with IKK-alpha, 0%. The “%Inh” value came to 0% in the assay with IKK-beta, 0% in the assay with IKK-epsilon, 1% in the assay on INSRR and 0% with INSR.
Consider `CSc1ccc(-c2nc3n(c2-c2ccncc2)CCC3)cc1` [SKF-105561], for which the “%Inh” value worked out at 2% with HIPK4; 0% in the assay on HPK1; 21% in the assay on HUNK; 18% in the assay with ICK; 0% in the assay with IGF1R; 5% in the assay with IKK-alpha. For the same compound, the “%Inh” value was found to be 6% with IKK-beta, 12% with IKK-epsilon, 0% with INSRR and 5% in the assay on INSR.
Take `Fc1ccc(-c2nn3cccc(F)c3c2-c2ccncc2)cc1` [GW475620]: the “%Inh” value in the assay with HIPK4 was 22%; in the assay with HPK1, 0%; in the assay on HUNK it was 0%; in the assay on ICK, 0%; in the assay with IGF1R, 47%; in the assay on IKK-alpha, 0%. Besides, the “%Inh” value in the assay on IKK-beta is listed as 0%; in the assay on IKK-epsilon, 14%; with INSRR, 0%; in the assay on INSR it was 13%.
Take `COC(=O)c1cccc(NC(=O)NC2CCN(c3ccnc(Nc4ccc(F)cc4)n3)C2)c1` (centres unmarked) [GSK1379725]: the “%Inh” value in the assay with HIPK4 is recorded as 0%; with HPK1, 51%; in the assay with HUNK, 0%; with ICK, 17%; with IGF1R it was 0%; in the assay on IKK-alpha it was 0%. The “%Inh” value in the assay with IKK-beta was 5%; with IKK-epsilon it was 0%; with INSRR, 0%; with INSR it was 0%.
Take `CC(=O)c1c(C)c2cnc(Nc3ccn(C)n3)nc2n(C2CCCC2)c1=O`: the “%Inh” value is reported as 0% in the assay on HIPK4; 0% in the assay with HPK1; 0% in the assay on HUNK; 0% in the assay on ICK; 1% in the assay on IGF1R; 0% in the assay on IKK-alpha. In addition, the “%Inh” value in the assay on IKK-beta, with IKK-epsilon, in the assay with INSRR and with INSR was 0% in each case.
On to `Cc1ccc(NC(=O)Nc2ccccc2F)cc1-c1ccc(C(=O)Nc2ccncc2)cc1` [GSK1398477], for which the “%Inh” value was found to be 0% in the assay with HIPK4; 44% in the assay on HPK1; 31% in the assay on HUNK; 18% with ICK; 0% in the assay on IGF1R; 0% with IKK-alpha. In addition, the “%Inh” value in the assay on IKK-beta came out at 6%; in the assay with IKK-epsilon, 19%; in the assay on INSRR, 11%; with INSR it was 16%.
For `COc1ccc(Nc2nccc(-c3ccc(NC(=O)c4cc5cc(F)ccc5[nH]4)cc3)n2)cc1` [GSK1229496], the “%Inh” value is 0% with HIPK4; 38% in the assay with HPK1; 0% in the assay on HUNK; 0% in the assay on ICK; 0% with IGF1R; 0% in the assay with IKK-alpha. Besides, the “%Inh” value in the assay with IKK-beta was found to be 0%; with IKK-epsilon it was 8%; in the assay on INSRR, 0%; in the assay with INSR, 0%.
For the compound `Cl.Cl.Cl.N#Cc1ccc(CCNc2nccc(-c3cccc(CN4CCNCC4)c3)n2)cc1` [GSK2137462], the “%Inh” value with HIPK4 amounted to 26%; with HPK1, 48%; with HUNK, 0%; in the assay on ICK, 5%; with IGF1R, 11%; with IKK-alpha, 0%. The “%Inh” value worked out at 0% with IKK-beta, 20% in the assay with IKK-epsilon, 0% in the assay with INSRR and 87% in the assay on INSR.
Regarding `FC(F)(F)c1ccccc1-c1cc(-c2c[nH]nc2-c2ccccn2)ccn1` [GW679396], the “%Inh” value in the assay on HIPK4 came to 0%; in the assay on HPK1 it was 0%; with HUNK, 0%; with ICK, 3%; in the assay with IGF1R, 0%; with IKK-alpha, 0%. The “%Inh” value was found to be 0% in the assay on IKK-beta, 100% with IKK-epsilon, 0% in the assay with INSRR and 0% in the assay on INSR.
Turning to `O=C(Nc1n[nH]c2cc(-c3ccsc3)ccc12)C1CC1` [SB-732932], the “%Inh” value in the assay with HIPK4 turned out to be 17%; in the assay on HPK1, 0%; in the assay with HUNK, 0%; in the assay on ICK it was 63%; in the assay with IGF1R, 0%; with IKK-alpha, 9%. Moreover, the “%Inh” value in the assay with IKK-beta stood at 9%; with IKK-epsilon it was 0%; in the assay on INSRR, 14%; with INSR, 9%.
On to `COC(=O)c1cccc(NC(=O)NC2CCN(c3ccnc(Nc4ccc(OC)cc4)n3)C2)c1` (centres unmarked) [GSK1379746], for which the “%Inh” value is reported as 0% with HIPK4; 41% with HPK1; 0% with HUNK; 12% with ICK; 1% in the assay with IGF1R; 44% in the assay on IKK-alpha. For the same compound, the “%Inh” value in the assay with IKK-beta came to 18%; in the assay on IKK-epsilon, 29%; in the assay on INSRR, 0%; in the assay on INSR, 0%.
